Inconclusive results are not listed. Where a call stands in place of a potency, no number is given. Activity calls are given as the source filed them. Unless noted, calls come from the whole dose curve; as a rule, active = well fitted curve in the direction sought with a large enough effect in the repeat runs; inconclusive = weak or mixed curves; inactive = no such curve, though single readings can be large; an effect the other way counts as inactive or inconclusive.
Assays:
[1] = qHTS RealTime-Glo MT Cell Viability Assay in HepG2 cells - 32 hour (AID 1224877); note: nearly all actives have a fitted effect of over 55% in size
Procedure, shortened: (§1)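 Cell number in HepG2 cultures estimated from NanoLuc luminescence generated by metabolic reduction of a prosubstrate by living cells. The homogeneous, nonlytic format allowed repeated reads at 0, 8, 16, 24, 32 and 40 h of compound exposure.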

[2] = A CellTox Green Cytotoxicity Assay to monitor cytotoxicity in HepG2 cells - 24 hour (AID 1224878); note: nearly all actives have a fitted effect of over 45% in size; note: potency is the fitted concentration of half-maximal effect
Procedure, shortened: (§2)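 Continuous culture of HepG2 cells with a membrane-impermeant DNA dye; rising fluorescence marks dead cells. Compound exposure lasted up to 40 h at 37 C, with reads every 8 h from 0 h.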

[3] = A CellTox Green Cytotoxicity Assay to monitor cytotoxicity in HepG2 cells - 40 hour (AID 1224879); note: nearly all actives have a fitted effect of over 40% in size; note: potency is the fitted concentration of half-maximal effect
Procedure, shortened: as §2

[4] = qHTS RealTime-Glo MT Cell Viability Assay in HEK293 cells - 0 hour (AID 1224880); note: top concentration of the series differs between compounds; nearly all actives have a fitted effect of over 45% in size
Procedure, shortened: (§3)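 qHTS format; HEK293 cells with NanoLuc/prosubstrate reagent, 37 C/5% CO2 for 5 h pre-dosing; compounds 23 nL in DMSO; luminescence at each time point reflects viable cells.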

[5] = A CellTox Green Cytotoxicity Assay to monitor cytotoxicity in HEK293 cells - 32 hour (AID 1224881); note: nearly all actives have a fitted effect of over 40% in size; note: potency is the fitted concentration of half-maximal effect
Procedure, shortened: (§4)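 Each value comes from one timepoint of a single continuous run in which HEK293 cells with CellTox Green were exposed to compound for up to 40 h at 37 C, dye fluorescence rising with cell death.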

[6] = A CellTox Green Cytotoxicity Assay to monitor cytotoxicity in HepG2 cells - 0 hour (AID 1224882); note: nearly all actives have a fitted effect of over 35% in size; note: potency is the fitted concentration of half-maximal effect
Procedure, shortened: as §2

[7] = A CellTox Green Cytotoxicity Assay to monitor cytotoxicity in HepG2 cells - 32 hour (AID 1224883); note: nearly all actives have a fitted effect of over 50% in size; note: potency is the fitted concentration of half-maximal effect
Procedure, shortened: as §2

[8] = A CellTox Green Cytotoxicity Assay to monitor cytotoxicity in HEK293 cells - 8 hour (AID 1224884); note: nearly all actives have a fitted effect of over 35% in size; note: potency is the fitted concentration of half-maximal effect
Procedure, shortened: as §4

[9] = qHTS RealTime-Glo MT Cell Viability Assay in HepG2 cells - 16 hour (AID 1224885); note: nearly all actives have a fitted effect of over 50% in size
Procedure, shortened: as §1

[10] = A CellTox Green Cytotoxicity Assay to monitor cytotoxicity in HEK293 cells - 16 hour (AID 1224888); note: nearly all actives have a fitted effect of over 35% in size; note: potency is the fitted concentration of half-maximal effect
Procedure, shortened: as §4

[11] = qHTS RealTime-Glo MT Cell Viability Assay in HepG2 cells - 0 hour (AID 1224889); note: nearly all actives have a fitted effect of over 50% in size
Procedure, shortened: as §1

[12] = A CellTox Green Cytotoxicity Assay to monitor cytotoxicity in HepG2 cells - 8 hour (AID 1224890); note: nearly all actives have a fitted effect of over 45% in size; note: potency is the fitted concentration of half-maximal effect
Procedure, shortened: as §2

[13] = qHTS assay to identify small molecule antagonists of the estrogen receptor alpha (ER-alpha) signaling pathway using the BG1 cell line in the presence of 0.1 nM 17-beta-estradiol - cell viability counter screen (AID 1259241); note: nearly all actives have a fitted effect of over 40% in size
Procedure, shortened: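 CellTiter-Fluor read (30 min, 37C) on ER-alpha/ERE-luc VM7Luc4E2 cells; 22 hr compound treatment; agonist 0.1 nM E2 final; same-well multiplex.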

[14] = qHTS assay to identify small molecule antagonists of the androgen receptor (AR) signaling pathway using the MDA cell line in the presence of 0.5 nM R1881 - cell viability counter screen (AID 1259242); note: nearly all actives have a fitted effect of over 45% in size
Procedure, shortened: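 Fluorescence from CellTiter-Fluor, which reports protease activity of live cells, was read 30 min after reagent addition to MDA-kb2 cells that had been incubated 16 hr with compound and 0.5 nM R1881.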

[15] = target: Androgen receptor (Homo sapiens) (UniProt P10275); test: qHTS assay to identify small molecule antagonists of the androgen receptor (AR) signaling pathway using the MDA cell line in the presence of 0.5 nM R1881 (AID 1259243); note: nearly all actives have a fitted effect of over 50% in size
Androgen receptor (Homo sapiens), sequence (P10275 whole entry, looked up): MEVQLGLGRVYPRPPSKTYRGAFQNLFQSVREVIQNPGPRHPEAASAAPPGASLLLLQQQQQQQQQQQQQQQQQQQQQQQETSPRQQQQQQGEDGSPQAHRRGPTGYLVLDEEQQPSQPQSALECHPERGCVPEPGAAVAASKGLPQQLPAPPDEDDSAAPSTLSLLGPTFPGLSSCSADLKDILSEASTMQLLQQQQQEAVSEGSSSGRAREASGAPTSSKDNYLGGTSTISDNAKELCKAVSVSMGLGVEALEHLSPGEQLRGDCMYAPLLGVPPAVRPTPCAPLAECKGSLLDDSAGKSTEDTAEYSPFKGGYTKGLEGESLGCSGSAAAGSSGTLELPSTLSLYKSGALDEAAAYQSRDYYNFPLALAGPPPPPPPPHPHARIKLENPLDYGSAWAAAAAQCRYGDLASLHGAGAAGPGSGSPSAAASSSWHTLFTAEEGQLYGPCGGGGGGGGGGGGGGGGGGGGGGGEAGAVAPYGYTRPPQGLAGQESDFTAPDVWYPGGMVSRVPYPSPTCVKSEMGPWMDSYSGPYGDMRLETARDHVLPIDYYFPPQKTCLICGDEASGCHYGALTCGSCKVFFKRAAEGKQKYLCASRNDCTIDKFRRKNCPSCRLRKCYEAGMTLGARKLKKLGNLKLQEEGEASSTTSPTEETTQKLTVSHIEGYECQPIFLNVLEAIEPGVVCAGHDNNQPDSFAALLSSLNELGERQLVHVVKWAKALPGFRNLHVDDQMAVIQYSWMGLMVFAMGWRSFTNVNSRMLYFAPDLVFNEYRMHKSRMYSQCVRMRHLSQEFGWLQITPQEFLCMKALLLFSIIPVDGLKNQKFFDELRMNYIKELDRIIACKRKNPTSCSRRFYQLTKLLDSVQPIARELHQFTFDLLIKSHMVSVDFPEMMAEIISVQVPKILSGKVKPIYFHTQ
Procedure, shortened: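 Inhibition of R1881 (0.5 nM final) induced reporter signal was measured in human MDA-kb2 cells; note the MMTV promoter also responds to GR. Exposure lasted 16 hr at 37C.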

[16] = target: Estrogen receptor (Homo sapiens) (UniProt P03372); test: qHTS assay to identify small molecule antagonists of the estrogen receptor alpha (ER-alpha) signaling pathway using the BG1 cell line in the presence of 0.1 nM 17-beta-estradiol (AID 1259244); note: nearly all actives have a fitted effect of over 50% in size
Estrogen receptor (Homo sapiens), sequence (P03372 whole entry, looked up): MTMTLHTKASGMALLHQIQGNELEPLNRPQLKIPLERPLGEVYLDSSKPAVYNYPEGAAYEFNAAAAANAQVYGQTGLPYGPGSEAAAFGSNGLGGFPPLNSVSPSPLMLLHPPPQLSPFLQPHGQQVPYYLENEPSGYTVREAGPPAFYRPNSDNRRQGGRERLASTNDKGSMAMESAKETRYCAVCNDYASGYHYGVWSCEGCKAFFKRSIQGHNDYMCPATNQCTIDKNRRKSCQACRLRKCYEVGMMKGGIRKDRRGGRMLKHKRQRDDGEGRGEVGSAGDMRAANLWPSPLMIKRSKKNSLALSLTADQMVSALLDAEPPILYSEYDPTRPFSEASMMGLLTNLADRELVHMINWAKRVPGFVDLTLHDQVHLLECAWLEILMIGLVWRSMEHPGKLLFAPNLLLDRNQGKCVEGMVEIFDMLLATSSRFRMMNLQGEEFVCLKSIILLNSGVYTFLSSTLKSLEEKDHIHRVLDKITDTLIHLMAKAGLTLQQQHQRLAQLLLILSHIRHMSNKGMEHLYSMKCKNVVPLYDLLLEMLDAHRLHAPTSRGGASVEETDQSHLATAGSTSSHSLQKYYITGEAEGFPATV
Procedure, shortened: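 Quantitative high-throughput screen in VM7Luc4E2 cells: compound plus 0.1 nM E2 (final), 22 h, 37C, 5% CO2; ONE-Glo added, 30 min room temperature, luminescence measured.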

[17] = qHTS assay to identify small molecule phospholipidosis (PLD) inducers (AID 1259344; active = well fitted curve in the direction sought with a large enough effect; an effect the other way counts as inactive or inconclusive; note: potency is the fitted concentration of half-maximal effect)
Procedure, shortened: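 HepG2 cells, 900/well, treated with compound plus LipidTOX Red for 24 h at 37 C; amiodarone positive and DMSO negative controls. Fixed with paraformaldehyde/Hoechst, then high-content imaging scored LipidTOX pit count and integrated intensity per well and per cell.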

[18] = qHTS assay to identify small molecule HDAC inhibitors (AID 1259364); note: nearly all actives have a fitted effect of over 45% in size; note: potency is the fitted concentration of half-maximal effect
Procedure, shortened: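 Endogenous HDAC class I/II activity was measured in wild-type HCT-116 cells by HDAC-Glo luminescence after 2 h compound treatment.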

[19] = qHTS RealTime-Glo MT Cell Viability Assay in HEK293 cells - 8 hour (AID 1224887)
Procedure, shortened: as §3

[20] = qHTS RealTime-Glo MT Cell Viability Assay in HEK293 cells - 24 hour (AID 1224886)
Procedure, shortened: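 Homogeneous bioluminescent viability format in HEK293 cells (600 cells/well). Following 5 h at 37 C/5% CO2, 23 nL compound was pintooled; the signal was measured repeatedly during 40 h incubation.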

Compound	outcome [1]	Potency [2]	Potency [3]	Potency [4]	Potency [5]	Potency [6]	Potency [7]	Potency [8]	outcome [9]	Potency [10]	Potency [11]	Potency [12]	outcome [13]	outcome [14]	Potency [15]	outcome [16]	Potency [17]	Potency [18]	outcome [19]	outcome [20]
N[C@H]1C(O)O[C@H](CO)[C@@H](O)[C@@H]1O (stereo partly specified)	inactive	inactive	inactive	inactive	inactive	inactive	inactive	inactive	inactive	inactive	inactive	inactive	inactive	inactive	inactive	inactive	inactive	inactive		
C=CC(=O)CC	inactive	inactive	inactive	inactive	inactive	inactive	inactive	inactive	inactive	inactive	inactive	inactive	inactive	inactive				inactive	inactive	
CCCCCC(=O)CC	inactive	inactive	inactive	inactive	inactive	inactive	inactive	inactive	inactive	inactive	inactive	inactive	inactive	inactive				inactive		inactive
COC(=O)c1c(C)cc(O)c(C)c1O	inactive	inactive	inactive	inactive	inactive	inactive	inactive	inactive	inactive	inactive	inactive	inactive	inactive	inactive		inactive		inactive	inactive	
CCCCCCCOC(C)=O	inactive	inactive	inactive	inactive	inactive	inactive	inactive		inactive	inactive	inactive	inactive	inactive	inactive		inactive			inactive	inactive
CCOC(=O)c1ccc(N(C)C)cc1	inactive	inactive	inactive	inactive	inactive	inactive	inactive	inactive	inactive	inactive	inactive	inactive		inactive		inactive		9.69 µM (active)		inactive
O=CN1CCCCC1	inactive	inactive	inactive	inactive	inactive	inactive	inactive	inactive	inactive	inactive	inactive	inactive		inactive		inactive				inactive
COC(=O)N/N=C/c1c[n+]([O-])c2ccccc2[n+]1[O-]	inactive	23.9 µM (active)	23.9 µM (active)	inactive	21.3 µM (active)	23.9 µM (active)	23.9 µM (active)	23.9 µM (active)	inactive	21.3 µM (active)	inactive	26.8 µM (active)	inactive	inactive		inactive	inactive		inactive	
CC(C)CC(O)Cc1ccccc1 (stereo unspecified)	inactive	inactive	inactive	inactive	inactive	inactive	inactive		inactive	inactive	inactive	inactive	inactive	inactive	inactive	inactive		inactive	inactive	inactive
C[C@H]1COc2c(C3(N)CC3)c(F)cc3c(=O)c(C(=O)O)cn1c23	inactive	inactive	inactive	inactive	inactive	inactive	inactive	inactive	inactive	inactive	inactive	inactive	inactive	inactive			inactive			inactive
COc1cc(OC)cc(OC)c1	inactive	inactive	inactive	inactive	inactive	inactive	inactive	inactive	inactive	inactive	inactive	inactive		inactive	inactive	inactive	inactive		inactive	
COC(=O)c1ccccc1Cl	inactive	inactive	inactive	inactive	inactive	inactive	inactive	inactive	inactive	inactive	inactive	inactive	inactive					inactive		inactive
CC(=O)c1ccc(O)c(C(N)=O)c1	inactive	inactive	inactive	inactive	inactive	inactive	inactive	inactive	inactive	inactive	inactive	inactive	inactive	inactive	inactive			inactive	inactive	
CCN(CC)CC(=O)Oc1ccc(NC(C)=O)cc1	inactive	inactive	inactive	inactive	inactive	inactive	inactive	inactive	inactive	inactive	inactive	inactive		inactive	inactive			inactive		
CC(=O)SC[C@@H](C)C(=O)N1CCC[C@H]1C(=O)N[C@@H](Cc1ccccc1)C(=O)O	inactive	inactive	inactive	inactive	inactive	inactive	inactive	inactive	inactive	inactive	inactive	inactive	inactive	inactive		inactive	3.55 µM (active)	inactive		
CN(C)c1ccncc1	inactive	inactive	inactive	inactive	inactive	inactive	inactive	inactive	inactive	inactive	inactive	inactive	inactive			inactive				inactive

Source: PubChem BioAssay (Tox21)
